# Source: PubChem
# Most compounds without a hit are left out; they make up all but 21% or so of the library.
# DRD3 antagonist – antagonists of human D3 dopamine receptor. P35462. D3R cells, DiscoveRx beta-arrestin luminescence, antagonist mode; active compounds read low. max response, negative = inhibition, %. 360,000 tested, 2.5% active; in the data active = max response below about -50%; inconclusive = no clear call, values can overlap the other calls; note: % is set by controls: 0 for no effect and ±100 for the full control effect
# Target sequence (P35462 whole entry, looked up): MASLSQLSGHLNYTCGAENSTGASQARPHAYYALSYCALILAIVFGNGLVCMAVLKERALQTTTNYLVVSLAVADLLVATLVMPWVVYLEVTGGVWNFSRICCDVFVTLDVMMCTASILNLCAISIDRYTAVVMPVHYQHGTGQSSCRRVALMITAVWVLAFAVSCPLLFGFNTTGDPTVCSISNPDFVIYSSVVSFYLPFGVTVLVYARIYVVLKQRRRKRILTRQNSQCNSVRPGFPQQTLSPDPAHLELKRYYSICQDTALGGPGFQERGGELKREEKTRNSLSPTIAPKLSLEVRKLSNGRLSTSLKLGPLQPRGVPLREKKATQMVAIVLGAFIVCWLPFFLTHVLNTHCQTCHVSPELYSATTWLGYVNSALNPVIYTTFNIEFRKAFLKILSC
#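 Cells plated overnight at 1500 cells/well, then exposed to library compounds with dopamine controls for 90 minutes at 37 degrees C. DiscoveRx reagent added for 30–60 minutes at room temperature; luminescence read, quantitative HTS format.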
# TDP1 cell noCPT – qHTS for Inhibitors of human tyrosyl-DNA phosphodiesterase 1 (TDP1): qHTS in cells in absence of CPT. DT40 Tdp1-/- hTDP1 cells, no CPT, ATP luminescence, 48 h. Potency, µM (highest dose often 46.2 µM), without a hit: at the top dose activity change, negative = growth inhibition, actives largely listed as inhibitors. 420,000 tested, 15% active; note: potency is the fitted concentration of half-maximal effect; % is set by controls: 0 for no effect and ±100 for the full control effect; nearly all actives have a fitted effect of over 55% in size
#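 A cellular qHTS used chicken DT40 cells lacking endogenous Tdp1 but carrying stably transfected human TDP1. Compounds were applied without camptothecin, and cell growth kinetics were judged by ATP-dependent luminescence after ≥48 hr.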
# D3 ag – activates the human D3 dopamine receptor; P35462; 410,000 tested, 0.58% active; D3R DiscoveRx beta-arrestin cells, luminescence, 90 min; max activation, %; in the data active = max activation above about 30%; note: 0% is about no effect
#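 Cells at 1500/well, incubated overnight, then treated with pinned compounds (dopamine as control) for 90 min at 37 degrees C. DiscoveRx reagent added for 30 - 60 minutes at room temperature; luminescence read.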
# IL1B secr inh – inhibitors of inflammasome signaling (IL-1 beta secretion); activity change, % at 57.5 µM; AID 743279; 360,000 tested, 4.7% active; THP-1 LPS/ATP IL-1B secretion, AlphaLISA, 16 h; active compounds read low; in the data active = activity change below about -50%; inconclusive = mostly about -30% to -49%; note: % is set by controls: 0 for no effect and ±100 for the full control effect
#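 THP-1 cells pretreated 1 hr with compounds (up to 57.5 uM final), then stimulated with LPS (250 ng/mL final) plus ATP (1.25 mM final); secreted IL-1B measured by AlphaLISA after 16 hr, decreased signal indicating inhibition.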
# ClpP mod – qHTS Assay for Activators of ClpP. 340,000 tested, 1.9% active. AID 651965, 2013. ATP-dependent Clp protease proteolytic subunit (Bacillus subtilis (strain 168)), P80244. Potency, µM (titrated, usually from 57.5 µM), inactives show at the top dose activity change, negative = active. purified B. subtilis ClpP, FRET peptide cleavage, 20 min; active = well fitted falling curve with a large enough effect; inconclusive = small, poorly fitted or top-dose-only effect; inactive = no such curve, though single readings can be large or run the other way; note: potency is the fitted concentration of half-maximal effect; the source files actives as falling curves though it sought activators and does not explain the sign; nearly all actives have a fitted effect of over 65% in size
#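 Purified B. subtilis ClpP, 10 microg/mL final in Tris/HCl pH8 with KCl, BSA, glycerol and Tween-20, cleaved an Abz/nitrotyrosine-quenched decapeptide. Fluorescence (ex 320, em 430) was read at 0 and 20 min at room temperature. Delta was normalized to 5.8 microM ADEP and DMSO/no-enzyme controls.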
# DT40 TDP1 CPT – DT40-hTDP1 cell growth loss with CPT. chicken DT40 Tdp1-/-;hTDP1 cells + 20 nM CPT, ATP luminescence, 48 h. Potency, µM (top dose mostly 46.2 µM), for the others: top-dose activity change, negative = growth inhibition, usual class: inhibitors. 420,000 tested, 12% active. AID 686979; note: potency is the fitted concentration of half-maximal effect; % is set by controls: 0 for no effect and ±100 for the full control effect; nearly all actives have a fitted effect of over 55% in size
#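 Chicken DT40 Tdp1-/- cells stably complemented with human TDP1 were seeded at 400 cells/well in medium containing 20 nM camptothecin, exposed to pin-transferred compounds, and grown at 37 °C for at least 48 hr. Viability was read as ATP luminescence.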
# * hit, by the source's call; i = inactive; ? = inconclusive; / = no result shown; [ ] = dose if it differs, or a comment. Unless noted, calls come from the whole dose curve; as a rule, active = well fitted inhibition curve with a large enough effect; inconclusive = small, poorly fitted or top-dose-only effect; inactive = flat fitted curve, though single readings scatter.
SMILES,DRD3 antagonist,TDP1 cell noCPT,D3 ag,IL1B secr inh,ClpP mod,DT40 TDP1 CPT
COc1ccccc1-c1nn(Cc2ccccc2)cc1C(=O)NCC(c1ccco1)N1CCCC1 (configuration not stated),14,0%,-8,14,0%,?
COc1cccc(C(=O)Cn2c(Br)nc3c2c(=O)n(C)c(=O)n3C)c1,35,9.2µM*,-12,28,-1%,?
Cc1ccc(OCCn2cc(C(=O)O)c3ccccc32)cc1,-6,-4%,-5,-7,/,5%
CCCOc1ccc(-c2c(C(=O)N/N=C/C3CC=CCC3)nnn2-c2nonc2N)cc1 (configuration not stated),-1,-5%,-2,17,-2%,?
COc1cc(NS(=O)(=O)c2ccc(NC(=O)c3ccc(OC)c(Br)c3)cc2)nc(OC)n1,/,-11%,4,/,-3%,5%
COc1ccc2cc1Oc1cc3c(cc1OC)CC[N+](C)(C)[C@H]3Cc1ccc(cc1)Oc1c(OC)c(OC)cc3c1[C@@H](C2)[N+](C)(C)CC3,/,?,-7,/,/,17%
CCOC(=O)/C(C#N)=C1/C=CN(C)C(C)=N1,-18,5%,-7,16,1%,-7%
NC(=S)N/N=C/c1c[nH]c2ccccc12,-5,-6%,2,0,-4%,11%
COc1cc2cc(C(c3nnnn3C3CCCC3)N3CCCCCC3)c(=O)[nH]c2cc1OC (configuration not stated),-4,-24%,-13,-3,?,?
Cc1cc2c(n1-c1ccc(C(=O)NCCc3ccc(Cl)cc3)cc1)CCC(C)C2 (configuration not stated),/,23µM*,6,/,-2%,26µM*
CCNC(=O)c1cc(Cl)ccc1OC,-7,-3%,3,-15,-2%,-4%
Cc1ccc(NC(=O)c2cc(-c3ccco3)nc3ccccc23)cc1S(=O)(=O)N1CCOCC1,23,29µM*,2,5,?,?
FC(F)(F)c1cc(CN2CC[C@@]3(CCCNC3)C2)cc(C(F)(F)F)c1,/,15µM*,/,/,/,?
O=C1CC(C(=O)N2CCOc3ccc(CN4CCC(Oc5cccnc5)CC4)cc3C2)c2ccccc21 (configuration not stated),/,?,/,/,/,-6%[9.04 µM]
CCOC(=O)Cc1csc(NC(=O)CSc2nnc(C3CC3)n2C)n1,-50*,-14%,1,-5,-1%,-2%
C=C1C(=C/C=C2\CCC[C@]3(C)[C@@H]([C@H](C)CCCC(C)C)CC[C@@H]23)C[C@@H](O)C[C@@H]1O,/,11µM*,0,/,/,?
CC(=O)Nc1ccc(-c2ccnc3c2CC(C)(C(=O)Nc2ccc(C(C)C)cc2)O3)cc1 (configuration not stated),-28,21µM*,-10,-84*,5%,23µM*
CSc1ncccc1C(=O)NC1CCCc2c1cnn2-c1ccc(C)c(C)c1 (configuration not stated),-21,7.3µM*,1,i,35%,8.2µM*
CCN1CCN(Cc2ccc(NC(=O)c3cc(NC(=O)c4cnnc5ccccc45)cc(OC)c3)cc2C(F)(F)F)CC1,?,6.5µM*,-11,3,0%,8.2µM*
O=C(CSc1nnc(SCc2ccccc2)s1)N/N=C/c1c(Cl)cccc1Cl,35,?,6,17,0%,?
O=C(Cc1cccs1)N(CC1CCCO1)C1(C(=O)NC2CCCC2)CCCCC1 (configuration not stated),-13,16µM*,-5,-18,/,?
COc1ccccc1NC(=O)N1CCc2[nH]c3ccc(Cl)cc3c2C1,-12,?,-4,/,-2%,21µM*
